# Where “and” joins values, the source holds several entries; their conditions need not be identical. Equal values may be shown once. Where a structure was tested more than once in an assay, its records may differ in their call. Calls of active or inactive are those of the source. Rule for the calls: active = hit-call score of the fitted dose curve at least 0.9, where 1 is the maximum; inactive = score below 0.9.
# Experiments:
# [1] = ATG_E_Box_CIS: Attagene CIS-FACTORIAL HepG2 Assay for human Enhancer Box (E-box) (AID 2282936); conditions: HepG2 E-box cis-reporter transcription, actives raise or lower the signal
# How it was run: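 First, HepG2 cells receive multiple cis-regulated reporter constructs by transient transfection. Next, chemicals are applied for 24 h. Finally, reporter mRNA is quantified via RT-PCR and capillary electrophoresis, with DMSO as baseline.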
# [2] = ATG_M_61_CIS: Attagene CIS-FACTORIAL HepG2 Assay for M61 Transcription Factor (Internal Marker) (AID 2282937); conditions: HepG2 Attagene CIS-FACTORIAL M61 internal marker reporter; actives raise or lower the signal
# How it was run: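 HepG2 cells transiently transfected with cis-element-driven multiple reporter transcription units, dosed for 24 h. Reporter mRNA measured by RT-PCR, 6-FAM primer-extension labelling, HpaI digestion and capillary electrophoresis; bidirectional fit versus DMSO baseline.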
# [3] = ATG_EGR_CIS: Attagene CIS-FACTORIAL HepG2 Assay for human Early Growth Response 1 (EGR1) (AID 2282938); conditions: HepG2 Attagene CIS-FACTORIAL EGR reporter mRNA; actives raise or lower the signal
# How it was run: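 HepG2 cells transiently transfected with cis-promoter-driven multiplexed reporter transcription units; reporter mRNA measured 24 h after compound dosing by RT-PCR, 6-FAM primer extension, HpaI digestion and capillary electrophoresis. Bidirectional fit versus DMSO baseline.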
# [4] = ATG_M_19_CIS: Attagene CIS-FACTORIAL HepG2 Assay for M19 Transcription Factor (Internal Marker) (AID 2282939); conditions: HepG2 Attagene CIS-FACTORIAL M19 internal marker reporter; actives raise or lower the signal
# How it was run: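 Chemical-treated HepG2 (24 h) with MRTU constructs; reporter transcripts detected by fluorescent RT-PCR fragment analysis on capillary electrophoresis. Internal background marker, DMSO as baseline.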
# [5] = ATG_ERE_CIS: Attagene CIS-FACTORIAL HepG2 Assay for Estrogen Response Element (ERE) (AID 2282940); conditions: HepG2 ERE cis-reporter, Attagene RNA transcript; actives raise or lower the signal
# How it was run: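 Human liver cells (HepG2) bearing transiently transfected, promoter-regulated reporter units were exposed 24 h. Reporter mRNA induction was detected by capillary electrophoresis of labelled RT-PCR products and fitted bidirectionally to DMSO.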
# [6] = ATG_Ets_CIS: Attagene CIS-FACTORIAL HepG2 Assay for human Erythroblast Transformation Specific (ETS) (AID 2282941); conditions: HepG2 ETS cis-reporter transcription, actives raise or lower the signal
# How it was run: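 HepG2 cells transfected with multiple cis-regulated reporter units measuring endogenous ETS-driven transcription, 24 h after dosing. Reporter mRNA quantified by RT-PCR with capillary electrophoresis; bidirectional fit relative to DMSO.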
# [7] = molecular target: Hepatocyte nuclear factor 3-beta (Homo sapiens) (UniProt Q9Y261); assay: ATG_FoxA2_CIS: Attagene CIS-FACTORIAL HepG2 Assay for human Forkhead box A2 (FOXA2) (AID 2282942); conditions: HepG2 cis-reporter transcription factor activity, 24 h; actives raise or lower the signal
# Chain of Hepatocyte nuclear factor 3-beta (Homo sapiens) (Q9Y261 whole entry, looked up): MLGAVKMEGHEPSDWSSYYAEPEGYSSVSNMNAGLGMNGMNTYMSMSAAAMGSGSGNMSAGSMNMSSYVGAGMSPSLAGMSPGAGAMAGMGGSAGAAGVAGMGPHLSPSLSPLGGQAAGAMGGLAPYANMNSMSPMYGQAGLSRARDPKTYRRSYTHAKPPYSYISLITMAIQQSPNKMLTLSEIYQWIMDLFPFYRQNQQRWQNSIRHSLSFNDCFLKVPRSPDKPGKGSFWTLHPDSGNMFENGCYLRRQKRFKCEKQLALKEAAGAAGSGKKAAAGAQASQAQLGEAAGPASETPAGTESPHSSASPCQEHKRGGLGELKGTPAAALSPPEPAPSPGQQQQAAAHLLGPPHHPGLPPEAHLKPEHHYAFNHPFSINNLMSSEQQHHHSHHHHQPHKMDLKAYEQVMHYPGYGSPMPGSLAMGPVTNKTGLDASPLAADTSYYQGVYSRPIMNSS
# How it was run: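 HepG2 cells transiently transfected with multiple cis-regulated reporter transcription units, dosed for 24 h. Reporter mRNA measured by RT-PCR, 6-FAM labelling, HpaI digestion and capillary electrophoresis; bidirectional fitting against DMSO baseline.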
# [8] = ATG_FoxO_CIS: Attagene CIS-FACTORIAL HepG2 Assay for human Forkhead box O (FoxO) (AID 2282943); conditions: HepG2 Attagene cis-reporter, FoxO element, mRNA; actives raise or lower the signal
# How it was run: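 HepG2 cells transiently transfected with cis-element-driven reporter units report endogenous FoxO activity. After 24 h chemical exposure, reporter mRNA quantified by RT-PCR, fluorescent labeling, HpaI digestion and capillary electrophoresis; bidirectional fit versus DMSO.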
# [9] = ATG_GATA_CIS: Attagene CIS-FACTORIAL HepG2 Assay for human GATA Binding Protein (AID 2282944); conditions: HepG2 GATA cis-element reporter, Attagene multiplex mRNA; actives raise or lower the signal
# How it was run: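 Transfected cis-reporter HepG2 cells were treated with chemicals for 24 hours. Total RNA was then converted to cDNA, amplified with reporter-specific primers and analysed by fluorescent capillary electrophoresis, using DMSO-treated wells as baseline.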
# [10] = ATG_GLI_CIS: Attagene CIS-FACTORIAL HepG2 Assay for human Zinc Finger Protein GLI1 (AID 2282945); conditions: HepG2, Attagene cis-factorial reporter mRNA, GLI element; actives raise or lower the signal
# How it was run: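 Transiently transfected HepG2 cells report endogenous transcription factor activity via cis-element-driven reporter units. After 24 h compound exposure, reporter mRNA was measured by RT-PCR with capillary electrophoresis; bidirectional fitting against DMSO baseline.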
Structure (SMILES),AC50 [1],outcome [2],AC50 [3],outcome [4],outcome [5],outcome [6],outcome [7],outcome [8],outcome [9],outcome [10],outcome [1],outcome [3],AC50 [9],AC50 [10],AC50 [5],AC50 [4],AC50 [8],AC50 [6],AC50 [7]
CN(C)C(=O)NC1(c2ccccc2)CCN(CCC[C@]2(c3ccc(Cl)c(Cl)c3)CCCN(C(=O)c3ccccc3)C2)CC1,4.17 µM (active),inactive,2.75 µM (active),inactive,inactive,inactive,inactive,inactive,inactive,inactive,–,–,–,–,–,–,–,–,–
NC1CCCCC1,–,inactive,–,inactive,inactive,inactive,inactive,inactive,inactive,inactive,inactive,inactive,–,–,–,–,–,–,–
CCCCCCC(CCCCCCCCCCC(=O)OCC(COC(C)=O)OC(C)=O)OC(C)=O (configuration not stated),–,inactive,–,inactive,inactive,inactive,inactive,inactive,inactive,inactive,inactive,inactive,–,–,–,–,–,–,–
CCN(CC)CCOc1ccc(C(=C(Cl)c2ccccc2)c2ccccc2)cc1,11.9 µM (active),inactive,6.34 µM (active),inactive,–,inactive,inactive,inactive,inactive,inactive,inactive,inactive,17.6 µM (active),9.35 µM (active),–,–,–,–,–
O=C(NS(=O)(=O)/C=C/c1cccs1)c1ccc(F)cc1Br,–,inactive,–,inactive,inactive,inactive,inactive,inactive,inactive,inactive,inactive,inactive,–,–,–,–,–,–,–
Cc1c(C)c2c(c(C)c1O)CCC(C)(COc1ccc(CC3SC(=O)NC3=O)cc1)O2 (configuration not stated),–,inactive,–,inactive,–,inactive,inactive,inactive,inactive,inactive,inactive,inactive,–,–,0.221 µM (active),–,–,–,–
c1ccc2occc2c1,–,inactive,–,inactive,inactive,inactive,inactive,inactive,inactive,inactive,inactive,inactive,–,–,–,–,–,–,–
CCc1nc(N)nc(N)c1-c1ccc(Cl)cc1,–,inactive,32.8 µM (active),inactive,inactive,inactive,inactive,inactive,inactive,inactive,inactive,–,–,–,–,–,–,–,–
COc1ccc(C(=O)Nc2nc3ccccc3c(NCc3ccccc3)c2C#N)cc1,–,inactive,–,inactive,–,inactive,inactive,inactive,inactive,inactive,inactive,inactive,–,–,1.46 µM (active),–,–,–,–
COc1ccc(OC(F)(F)F)cc1CN[C@H]1CCCN[C@H]1c1ccccc1,11 µM (active),inactive,–,inactive,inactive,inactive,inactive,inactive,inactive,inactive,–,inactive,–,–,–,–,–,–,–
NC(=Nc1ccccc1)Nc1ccccc1,–,inactive,39.2 µM (active),inactive,inactive,inactive,inactive,inactive,inactive,inactive,inactive,–,–,–,–,–,–,–,–
O=C1CCCCC1,–,inactive,–,inactive,inactive,inactive,inactive,inactive,inactive,inactive,inactive,inactive,–,–,–,–,–,–,–
CC1=C(C)S(=O)(=O)CCS1(=O)=O,100 µM (active),inactive,–,inactive,inactive,inactive,inactive,inactive,inactive,inactive,–,inactive,–,–,–,–,–,–,–
CC1(C)C(=O)NC(=O)N1CO,–,inactive,–,inactive,–,inactive,inactive,inactive,inactive,inactive,inactive,inactive,–,–,158 µM (active),–,–,–,–
CCCCCCCCCC[N+](C)(C)[O-],–,inactive,–,inactive,inactive,inactive,inactive,inactive,inactive,inactive,inactive,inactive,–,–,–,–,–,–,–
CCCCCCCC(=O)OC,–,inactive,–,inactive,inactive,inactive,inactive,inactive,inactive,inactive,inactive,inactive,–,–,–,–,–,–,–
CC(=O)O[C@]1(C(C)=O)CC[C@H]2[C@@H]3C=C(Cl)C4=CC(=O)[C@@H]5C[C@@H]5[C@]4(C)[C@H]3CC[C@@]21C,165 µM (active) and 78.6 µM (active) and 50.5 µM (active),inactive,27.9 µM (active) and 40.3 µM (active) and 100 µM (active),inactive,–,inactive,inactive,inactive,inactive,inactive,inactive,inactive,174 µM (active) and 48.9 µM (active),100 µM (active) and 145 µM (active),–,180 µM (active),150 µM (active) and 158 µM (active) and 48.6 µM (active),–,–
CCCCCCCCCCCCCCCCO,–,inactive,–,inactive,inactive,inactive,inactive,inactive,inactive,inactive,inactive,inactive,–,–,–,–,–,–,–
COC(=O)CCC(=O)OC,–,inactive,–,inactive,inactive,inactive,inactive,inactive,inactive,inactive,inactive,inactive,–,–,–,–,–,–,–
O=C(N[C@@H](c1ccccc1)[C@@H]1CCCCN1)c1cccc(C(F)(F)F)c1Cl,–,inactive,25.7 µM (active),inactive,inactive,–,inactive,inactive,inactive,–,inactive,–,–,55.9 µM (active),–,–,–,33 µM (active),–
CC(=O)[C@@]1(O)CC[C@H]2[C@@H]3CCC4=CC(=O)CC[C@]4(C)[C@H]3CC[C@@]21C,4.34 µM (active) and 27 µM (active) and 33.6 µM (active),inactive,–,inactive,–,inactive,inactive,inactive,inactive,inactive,inactive,inactive,–,–,–,–,–,–,–

Structure (SMILES),AC50 [1],outcome [2],AC50 [3],outcome [4],outcome [5],outcome [6],outcome [7],outcome [8],outcome [9],outcome [10],outcome [1],outcome [3],AC50 [9],AC50 [10],AC50 [5],AC50 [4],AC50 [8],AC50 [6],AC50 [7]
OCC(CO)n1cnc(-c2ccc(F)cc2)c1-c1ccnc(Oc2ccccc2)n1,–,inactive,–,inactive,inactive,inactive,inactive,inactive,inactive,inactive,inactive,inactive,–,–,–,–,–,–,–
CN(C)CCCN(C)CCCN(C)C,–,inactive,–,inactive,inactive,inactive,inactive,inactive,inactive,inactive,inactive,inactive,–,–,–,–,–,–,–
CCCCCCCCCCCCCCOS(=O)(=O)O,–,inactive,–,inactive,inactive,inactive,inactive,inactive,inactive,inactive,inactive,inactive,–,–,–,–,–,–,–
CCCCc1nc2cccnc2n1Cc1ccc(-c2ccccc2-c2nnn[nH]2)cc1,–,inactive,–,inactive,inactive,inactive,inactive,inactive,inactive,inactive,inactive,inactive,–,–,–,–,–,–,–
CSc1ccc(Oc2ccc(S(N)(=O)=O)cc2CN(C)C)cc1C,–,inactive,–,inactive,inactive,inactive,inactive,inactive,inactive,inactive,inactive,inactive,–,–,–,–,–,–,–
O=Cc1ccccc1C=O,–,inactive,–,inactive,inactive,inactive,inactive,inactive,inactive,inactive,inactive,inactive,–,–,–,–,–,–,–
Nc1nc(=S)c2[nH]cnc2[nH]1,–,inactive,–,inactive,–,inactive,inactive,inactive,inactive,inactive,inactive,inactive,–,–,98.1 µM (active),–,–,–,–
Cc1ccc(-c2cc(C(F)(F)F)nn2-c2ccc(S(N)(=O)=O)cc2)cc1,–,inactive,–,inactive,inactive,inactive,inactive,inactive,inactive,inactive,inactive,inactive,–,–,–,–,–,–,–
O=C1OC(c2ccc(O)cc2)(c2ccc(O)cc2)c2ccccc21,176 µM (active),inactive,20.8 µM (active),inactive,–,inactive,–,inactive,inactive,–,–,–,–,159 µM (active),–,–,–,–,177 µM (active)
Cc1cc(Cc2ccc(N)c(C)c2)ccc1N,–,inactive,–,inactive,–,inactive,inactive,inactive,inactive,inactive,inactive,inactive,–,–,–,–,–,–,–
Cc1occc(=O)c1O,–,inactive,–,inactive,–,inactive,inactive,inactive,inactive,inactive,inactive,inactive,–,–,–,–,–,–,–
CC(N)=O,–,inactive,–,inactive,–,inactive,inactive,inactive,inactive,inactive,inactive,inactive,–,–,–,–,–,–,–
CC(C)NCC(O)c1ccc(O)c(O)c1 (configuration not stated),–,inactive,–,inactive,–,inactive,inactive,inactive,inactive,inactive,inactive,inactive,–,–,–,–,–,–,–
CCCC[C@H]1CN(CC2CCOCC2)C(=O)OC12CCN(C1(C)CCN(C(=O)c3c(C)ncnc3C)CC1)CC2,–,inactive,–,inactive,–,inactive,inactive,inactive,inactive,inactive,inactive,inactive,–,–,–,–,–,–,–
CCC(C)N(C)C(=O)c1cc2ccccc2c(-c2ccccc2Cl)n1 (configuration not stated),–,inactive,62.5 µM (active),inactive,inactive,inactive,inactive,inactive,inactive,inactive,inactive,–,–,–,–,–,–,–,–
CCc1cc(C2=C(C(=O)O)N(c3ccccc3C(F)(F)F)S(=O)(=O)c3ccccc32)cc2c1OCO2,–,inactive,–,inactive,–,inactive,inactive,inactive,inactive,inactive,inactive,inactive,–,–,–,–,–,–,–
CC(C)COC(=O)CCCCC(=O)OCC(C)C,–,inactive,–,inactive,–,inactive,inactive,inactive,inactive,inactive,inactive,inactive,–,–,–,–,–,–,–
Oc1ccc(O)cc1,–,inactive,–,inactive,–,inactive,inactive,inactive,inactive,inactive,inactive,inactive,–,–,35.6 µM (active),–,–,–,–
CC(C)c1cccc(C(C)C)c1NC(=O)NS(=O)(=O)c1cc(C(C)(C)O)co1,–,inactive,–,inactive,–,inactive,inactive,inactive,inactive,inactive,inactive,inactive,–,–,–,–,–,–,–
CO[C@@H]1COCC[C@@H]1N[C@@H]1CC[C@@](C(=O)N2CCc3ncc(C(F)(F)F)cc3C2)(C(C)C)C1,–,inactive,–,inactive,–,inactive,inactive,inactive,inactive,inactive,inactive,inactive,–,–,–,–,–,–,–
CC(COCC(C)OC(=O)c1ccccc1)OC(=O)c1ccccc1 (configuration not stated),–,inactive,–,inactive,–,inactive,inactive,inactive,inactive,inactive,inactive,inactive,–,–,–,–,–,–,–

# Reference: PubChem BioAssay (EPA / NIEHS)
